# Experimental data: the supplement of paper PMC6555819
# Test system: PPARg homodimer (NR concentration 180 nM)
# Assay: PBM binding z-score (relative to random genomic background probes); higher = stronger binding; sequences stand for … in GC…GCGATTGACAGCGTAGAATGAAGG
# Summary of the method: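 Regression normalization was applied to scanned fluorescence from custom Agilent 4×180K protein-binding microarrays. Before scanning, arrays were incubated 1 h with ligand-free nuclear receptor dimers, and binding was detected with antibodies against each partner (one per run). Binding z-scores use the random background probes as reference.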
row,Sequence,PBM binding z-score
1,CAAACTAGGACAAGAGGTCAAAGTCCGCTTCCCG,3.1
2,GGAACAAGGGCAAAGTTGATAGCATCTGTCGACG,0.637
3,ACTTACGGGTCAAAGAGGTTATAGCACGCGTATA,3.6
4,CCGACTGGGGCATAAGGTTACCAGAAGCCAGCCC,0.743
5,ACTATTAGTTGAGACGAGAGCAACCGATAGGTTG,0.139
6,TCGAGTAGGTTAGTCAGGGCATTCAGCCAACATA,0.613
7,TCGAGTAGGTGAGGGGCATTCAGAATGGCGTCGA,0.149
8,ATATGTAGGTTAAGGTTCATTCAGGTTGGTTCGC,3.29
9,AGAATGAGGTTATTCGTAGATCAGGGAAGAAAGT,0.454
10,GCGACTGGGGCACAGCAGGTTACCATAAGGTTGG,0.354
11,GGAACGCGGGCATTCGAGTTGATAGCATGGCGAT,-1.1
12,CCTACTGGGCTACGAAAGGTCATTGATTCAGTGA,3.32
13,ACTTACCGGTCAACGAGGTTATAGCACGCGTATA,1.88
14,CTCGAAAGGTCGTGCTCAGGTGAGGATACCAAAC,1.74
15,GCTATGAGTTGAAAGGGCAACCGAATGATTCTCG,0.982
16,ATTTGTAGGTTAAGGGTCATTCAGGTTGGTTCGC,7.55
17,TATTGTAGATCAAGCAGGTTAAGAAAGCCTGAGT,0.0743
18,CGTCATAGTTCAACTAAGGTAACGTAAAGCACGC,1.81
19,TGTCAAAGTTCAAAGGTAACCTAAGTATCCACAC,3
20,CGTCCATGGTCAGAGAGGTCAGTGAATGCCGAGT,1.93

row,Sequence,PBM binding z-score
1,ACTCGGAGGACAAAGGTCAGAGGTACGCCAGTGA,3.17
2,CTCGAAAGGTCGGTTTAGGTGAGTATACGGATAA,1.29
3,TAGCCTAGGTCATGGGGGCCAGTATAGTGTCGGC,2.19
4,ATCTCTAGGTAAAAGTTCAGGGAATCCCGAGGAT,1.25
5,CTCGAAAGGTCGTGCTCAGGTGTGTATACCAAAC,3.36
6,ACTTACGGGTCGACGAGGTTATAGCACGCGTATA,0.944
7,AGTCAAAGTTCTCTAGGTAACGTAAGATTCAGCT,0.225
8,AGAATGCGGTTATACGTAGATCAGGGAAGAAAGT,-0.759
9,AGAATGAGGTTCAGATCAGGGAAACAGAATACAT,0.165
10,CCTACTGGGCCATCAGGTCACTGATATCAACGTT,0.904
11,CGTCCAAGGTCAGCAGGTTAGTGAAAGCGACGTG,3.19
12,CGTCCAAGGTGAATGCTAGGTCAGTGAAAGCATT,0.968
13,TGAATGAGGTTATAAGATCAGGGTACGTTGCAAA,0.135
14,TCTGCTAGCTCAACGATGGTCAGCTAATCTGCTA,-1.44
15,TCTTGTAGATCAAGCGGGTTAAGAAAGCCTGAGT,-0.174
16,ATATGTAGGTTATTGGGTCATTCAGTTTGCGCAT,4.1
17,ATCTCTAGGTAACCAGTTCAGTGAAAGAGAGGAC,1.06
18,TCTTGTAGACCAAGCAGGTTAAGAAAGCCTGAGT,-0.226
19,CCTACTGGGCCATTCAGAGCTCATTGATCATATG,-0.275
20,AGAATGAGGTTATTAAGATCAAGGAATTGCGGTC,0.735
